Reference: PubChem BioAssay AID1578 (Sanford-Burnham Center for Chemical Genomics, 2009)
The whole screen tested about 290,000 compounds, of which about 3,000 (1%) were called active. Rule as the data show it: active = inhibition mostly above about 36% (no sharp cut-off); inactive = mostly below about 34%. This excerpt belongs to a sample that is enriched for actives.

Assay: inhibition of NOD1-driven NF-kB reporter – cell-based, luminescence, uHTS, primary screen (AID 1578);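 also: HEK-293T reporter cells stimulated with the NOD1 agonist gamma-tri-DAP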
Details: NOD1-driven NF-kB luciferase reporter cells, at 4 µM, active compounds read high

inhibition, inactive:
COc1ccccc1N1CCN(C(=O)CSc2nc3ccccc3nc2N2CCCCC2)CC1 8.8%
N=c1ccn(Cc2ccc(Cl)cc2)cc1 30.5%
Fc1ccc(-c2nc3nc4ccccc4nc3n2Cc2ccco2)cc1 -13.7%
COc1ccc(/C=C/c2ccc3c(Br)ccc(O)c3n2)cc1 0.6%
COc1ccc(-c2cn(-c3ccccc3)c(=S)[nH]2)cc1OC -4.4%
COc1ccc(-c2nn(-c3ccccc3)cc2C(=O)O)cc1 18.9%
Cc1cc(C(=O)O/N=C(\N)c2ccc(C(C)(C)C)cc2)no1 -2.5%
Cc1ncoc1C(=O)N1CCCC(CCC(=O)NCc2ccc(F)c(F)c2)C1 (stereo unspecified) -31.1%
Cc1ccc(OS(=O)(=O)c2c(C)nn(C)c2Cl)c(C)c1 -19.4%
COc1ccc2nccnc2c1[N+](=O)[O-] -0.6%
CN(C)S(=O)(=O)c1cccc(NC(=O)c2cnccn2)c1 -27.8%
Cc1c(NC(=S)NC(=O)CC(C)C)c(=O)n(-c2ccccc2)n1C -31.4%
COc1ccc(C)cc1N=Nc1ccc(O)c2ncccc12 -31.6%
Cc1cc(C2=NNC(=NC3CCCCC3)SC2)c(C)n1-c1c(C)n(C)n(-c2ccccc2)c1=O 2.7%
CCCCn1c(NC(=O)CC)c(C#N)c2nc3ccccc3nc21 -7.1%
COc1cc(OC)cc(C(=O)O/N=C(\N)c2ccccn2)c1 -12.2%
O=C(Nc1ccc(Nc2ccccc2)cc1)C(Cl)Cl -5.4%
CC/C=C/C(=O)N1CC2(CC(c3cccc(NC(=O)CC(c4ccccc4)c4ccccc4)c3)=NO2)C[C@@H]1C(N)=O (stereo partly specified) -0.2%
CN1CCCN(C(=O)/C=C/c2ccc(F)cc2)CC1 -22.5%
N#CC(C#N)=C1C=CC=CN1/C(=C\c1ccco1)C(=O)c1ccc(Br)cc1 -10.9%
COc1ccc(NC(=O)c2nnn(CC(=O)Nc3ccc4c(c3)OCO4)c2N)c(OC)c1 -46.4%
CCOc1ccccc1C(=O)N/N=C/c1ccoc1 -17.7%
CCOC(=O)CNC(=O)CSc1ncnc2c1cnn2-c1ccccc1 -10.2%
COc1cc(NC(=O)CSc2nccc(=O)[nH]2)c(C)cc1[N+](=O)[O-] -24.5%
COc1cccc(CNC(=O)CN(C)S(=O)(=O)c2cccc3cccnc23)c1 -2.3%
O=C(Nc1ccc(NS(=O)(=O)c2ccccc2)cc1)c1cccnc1 -23.8%
O=C(c1ccccc1)C1CCN(c2ncccc2[N+](=O)[O-])CC1 -8.7%
O=C(CN1CCCCC1)NNC(=O)c1cccc(Br)c1 5.1%
O=[N+]([O-])c1ccc(Nc2ccccc2O)c2nonc12 -3.2%
O=C(CSc1nnc(C2CC2)n1CC1CCCO1)Nc1ccccc1Cl (stereo unspecified) -9%
CCOC(=O)C1CCN(C(=O)COC(=O)COc2ccc(Cl)cc2)CC1 -16%
Nc1nc(-c2ccc(NC(=O)c3ccco3)cc2)cs1 -4.3%
C=CCOc1c(Br)cc(/C=C2\SC(=Nc3ccccc3)NC2=O)cc1OC -29.6%
COc1ccc(C(C)(C)C)cc1NC(=O)CCNC(=O)c1ccco1 -35.1%
Cc1ccccc1NC(=O)c1ccc2nccnc2c1 -15.6%
CN1C/C(=C/c2ccsc2)C(=O)/C(=C/c2ccsc2)C1 -44.5%
CCN(CC(=O)NCc1ccc(Cl)cc1)C(=O)/C=C/c1cccs1 -23.9%
CN(Cc1ccccc1F)c1ncnc2sccc12 -28.7%
O=C1CCCCN1CCC(=O)N1CCCC(N2CCN(c3ccccc3)CC2)C1 (stereo unspecified) -1%
Cc1ccc(Cn2c(S(=O)(=O)O)nc3ccccc32)cc1 -25.7%
CC(=O)c1ccccc1N(C(=O)c1ccco1)C(C(=O)NC1CCCC1)c1ccc(C)cc1 (stereo unspecified) -11.2%
C=CCSC1=NN2CCS(=O)(=O)N=C2S1 -14.6%
O=S(=O)(c1cccs1)N1CN(Cc2ccc(F)cc2)c2nc3ccccc3nc21 6.3%
O=C1CC(c2ccccc2F)c2cc3c(cc2N1)CCC3 (stereo unspecified) 8.6%
C=CCC(=O)NC1CCCc2c1cnn2-c1cc(F)cc(F)c1 (stereo unspecified) 6.1%
COc1ccc(S(=O)(=O)NCCc2c(C)nn(C)c2Oc2ccccc2)cc1 -4.8%
CCCc1nnc(SCC(=O)O)n1CC -9.2%
CC(C)Cc1nc(N2CCN(C(=O)c3ccco3)CC2)c(C#N)c2c1CCC2 -0.7%
Fc1ccccc1Cc1nnc2n1N=C(c1ccc(Cl)cc1)CS2 -16%
COc1ccc(OC)c(NC(=O)CSc2nncc3ccc(OC)c(OC)c23)c1 1%
Cc1cc(C)c(C(=O)NC2CCCc3c2cnn3-c2cccc(C)c2C)o1 (stereo unspecified) -10.7%
CCCCC(=O)N/N=C(/C)C1=C(C)C(C)(C)OC1=O -20.4%

inhibition, active:
CCOC(=O)c1c(C)c2c(=O)[nH]cnc2n1-c1ccccc1 32.5%
COc1ccc(OC)c(C(=O)NC2CC(C)(C)Cc3c2cnn3-c2ccccc2)c1 (stereo unspecified) 53.9%
Cc1c(CCOC(=O)c2cc([N+](=O)[O-])cc([N+](=O)[O-])c2)sc[n+]1CC(=O)c1ccc(Br)cc1 49.3%
CC1=NNC(=O)/C1=C\c1cn(-c2ccccc2)nc1-c1ccccc1 64.7%
CC1=C(C(=O)OCc2ccc3c(c2)OCO3)C(c2cccc([N+](=O)[O-])c2)NC(=O)N1 (stereo unspecified) 63.2%
O=C(CCC1CCCCC1)Nc1nnc(C(F)(F)F)s1 77.4%
Cc1nc(NCc2ccco2)c2c(C)c(C)sc2n1 97.6%
O=C(/C(=N\Nc1ccccc1)Sc1nnnn1-c1ccccc1)c1ccccc1 93.1%
O=C(NC1=NCCS1)C1COc2ccccc2O1 (stereo unspecified) 82.7%
